According to the supplement of paper PMC8728848:
Many of the other results were omitted from the sample, so the strongest signals are more common in it than they were.

Key:
Assay in all cases: glycan array binding signal (z-score within array); higher = stronger binding
Details in all cases: glycan notation: IUPAC condensed, linker removed
[1] = target: GalNAc(a1-3)GalNAc(b1-3)Gal(a1-4)Gal(b1-4)GlcNAc
Summary of the method: (§1)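 The binding signal is a Z-score computed within each array. Data were drawn from 3228 arrays in the Consortium for Functional Glycomics database, restricted to those with a known protein sequence. Scores were averaged over arrays of the same protein sequence at different concentrations or buffers, and over linkers, and negative values can be taken as non-binding.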

[2] = target: GalNAc(b1-3)GlcNAc
Summary of the method: as §1

[3] = target: GalNAc6S(b1-4)GlcNAc
Summary of the method: as §1

[4] = target: GlcA(b1-3)GlcNAc
Summary of the method: as §1

[5] = target: GlcNAc(b1-2)Man(a1-3)[GlcNAc(b1-2)Man(a1-6)]Man(b1-4)GlcNAc(b1-4)GlcNAc
Summary of the method: as §1

[6] = target: GlcNAc(b1-3)Gal(b1-4)GlcNAc(b1-3)Gal(b1-4)GlcNAc
Summary of the method: as §1

[7] = target: GlcNAc(b1-3)Gal(b1-4)GlcNAc(b1-3)Gal(b1-4)GlcNAc(b1-3)Gal(b1-4)GlcNAc(b1-3)Gal(b1-4)GlcNAc(b1-2)Man(a1-3)[GlcNAc(b1-3)Gal(b1-4)GlcNAc(b1-3)Gal(b1-4)GlcNAc(b1-3)Gal(b1-4)GlcNAc(b1-3)Gal(b1-4)GlcNAc(b1-2)Man(a1-6)]Man(b1-4)GlcNAc(b1-4)GlcNAc
Summary of the method: as §1

[8] = target: Kdn(a2-6)Gal(b1-4)GlcNAc
Summary of the method: as §1

[9] = target: Man(a1-2)Man(a1-3)Man
Summary of the method: as §1

[10] = target: Man(a1-3)[Man(a1-6)]Man(a1-6)[Man(a1-2)Man(a1-3)]Man(b1-4)GlcNAc(b1-4)GlcNAc
Summary of the method: as §1

[11] = target: Neu5Ac(a2-3)Gal(b1-3)GalNAc(b1-3)Gal(a1-4)Gal(b1-4)Glc
Summary of the method: as §1

[12] = target: Neu5Ac(a2-3)Gal(b1-3)GlcNAc(b1-4)Gal(b1-4)Glc
Summary of the method: as §1

[13] = target: Neu5Ac(a2-3)Gal(b1-4)GlcNAc(b1-2)Man(a1-3)[Neu5Ac(a2-6)Gal(b1-4)GlcNAc(b1-2)Man(a1-6)]Man(b1-4)GlcNAc(b1-4)GlcNAc
Summary of the method: as §1

[14] = target: Neu5Ac(a2-3)Gal(b1-4)GlcNAc(b1-3)Gal(b1-3)GlcNAc
Summary of the method: as §1

[15] = target: Neu5Ac(a2-3)Gal(b1-4)GlcNAc(b1-3)Gal(b1-4)GlcNAc(b1-3)Gal(b1-4)GlcNAc
Summary of the method: as §1

[16] = target: Neu5Ac(a2-3)Gal(b1-4)[Fuc(a1-3)]GlcNAc(b1-3)Gal(b1-4)[Fuc(a1-3)]GlcNAc(b1-3)Gal(b1-4)[Fuc(a1-3)]GlcNAc
Summary of the method: as §1

[17] = target: Neu5Ac(a2-3)Gal6S(b1-4)GlcNAc
Summary of the method: as §1

[18] = target: Neu5Ac(a2-3)Gal6S(b1-4)[Fuc(a1-3)]GlcNAc
Summary of the method: as §1

[19] = target: Neu5Ac(a2-3)GalNAc(b1-4)GlcNAc
Summary of the method: as §1

[20] = target: Neu5Ac(a2-6)Gal(b1-4)GlcNAc(b1-2)Man(a1-3)[Neu5Ac(a2-3)Gal(b1-4)GlcNAc(b1-2)Man(a1-6)]Man(b1-4)GlcNAc(b1-4)GlcNAc
Summary of the method: as §1

[21] = target: Neu5Ac(a2-6)Gal(b1-4)GlcNAc(b1-2)Man(a1-3)[Neu5Ac(a2-6)Gal(b1-4)GlcNAc(b1-2)Man(a1-6)]Man(b1-4)GlcNAc(b1-4)GlcNAc
Summary of the method: as §1

[22] = target: Neu5Ac(a2-6)Gal(b1-4)GlcNAc(b1-3)Gal(b1-4)GlcNAc(b1-6)[Gal(b1-3)]GalNAc
Summary of the method: as §1

[23] = target: Neu5Ac(a2-6)Gal(b1-4)GlcNAc(b1-3)Gal(b1-4)[Fuc(a1-3)]GlcNAc(b1-3)Gal(b1-4)[Fuc(a1-3)]GlcNAc
Summary of the method: as §1

[24] = target: Neu5Ac(a2-6)Gal(b1-4)GlcNAc6S
Summary of the method: as §1

[25] = target: Neu5Ac(a2-8)Neu5Ac(a2-3)Gal(b1-3)GalNAc(b1-4)[Neu5Ac(a2-8)Neu5Ac(a2-3)]Gal(b1-4)Glc
Summary of the method: as §1

[26] = target: Neu5Ac(a2-8)Neu5Ac(a2-3)[GalNAc(b1-4)]Gal(b1-4)Glc
Summary of the method: as §1

[27] = target: Neu5Ac(a2-8)Neu5Ac(a2-8)Neu5Ac
Summary of the method: as §1

[28] = target: Neu5Ac(b2-6)GalNAc
Summary of the method: as §1

[29] = target: Neu5Gc(a2-3)Gal(b1-4)Glc
Summary of the method: as §1

[30] = target: Neu5Gc(b2-6)Gal(b1-4)GlcNAc
Summary of the method: as §1

B1: TAL6-6LysM (Trichoderma atroviride) (protein)
chain: AASKLGVPQPAQRDQVNCQLYAVQPNDNCIDISSKNNITYAQLLSWNPSLSSTCSNLASLNSSSICVSNPKGTFSISSNTVGATDIATTTAPVPSPTLDQTTSRCAKYYQVSDGDDCSHLTAQFAITLKDFIFLNSEVWQNCTNLELGYYYCVEPVGYISTYPGYLPTATTKPFNQTSATSLPYDGDPWARFSSNSSVIPIANGTRVDCYSYVYVKNLTENLFADCWNMASMYEITREELVLWNPSLGNDGSSGSNLSGAEASQVASSIAIPTTAPSSITTNLYTYPCTVAANISYCVALVSSTGALPTNTAPPGPHASGEISNCTAWFAPEAYDTCKSILDIFEMSFANFYKMNPSVGPDCSGLAVGTNYCVSTYPNGEDPNDDWDGDDSIPSISPTGIITPTPTQSGMVSNCNKFYDVHSNDGCSAIASSQHVDLSSLYKWNPAIKTDCSGLQASVYVCIGILTTSMSTTSKLPTTTSKPSTTSKPPTGITTPTPTQSGMVKNCNKFYDVHSGDGCSAIASSQKVNLSSFYLWNPAVKTDCSGLQASVFVCIGTLTTSMSTTTSKLPTTTSKPSTTSKPPTGIITPTPTQNGMVKNCNKFYDVHSGDGCSAIASSQKVNLSSFYLWNPAVKTDCSGLQASVFVCVGTATTTTAAGITTPTPTQSGMVSGCNKFYDVHAGDGCSAIASSQKIALSSLYKWNPAVKTDCSGLQASVYICIGVGNAAAARVTGAAASFLEQKLISEEDLNSAVDHHHHHH
For B1, the “glycan array binding signal (z-score)” value [1] was -0.794, the “glycan array binding signal (z-score)” value [2] was -0.241 and the “glycan array binding signal (z-score)” value [3] was 0.157. For the same binder, the “glycan array binding signal (z-score)” value [4] was 1.11, the “glycan array binding signal (z-score)” value [5] was 0.42 and the “glycan array binding signal (z-score)” value [6] was 0.291. The “glycan array binding signal (z-score)” value [7] was -0.734, the “glycan array binding signal (z-score)” value [8] was 2.71 and the “glycan array binding signal (z-score)” value [9] was -0.128. For the same binder, the “glycan array binding signal (z-score)” value [10] was 2.52, the “glycan array binding signal (z-score)” value [11] was -0.741 and the “glycan array binding signal (z-score)” value [12] was 0.273. For the same binder, the “glycan array binding signal (z-score)” value [13] was -0.683, the “glycan array binding signal (z-score)” value [14] was -0.147 and the “glycan array binding signal (z-score)” value [15] was 1.76. For the same binder, the “glycan array binding signal (z-score)” value [16] was 0.058, the “glycan array binding signal (z-score)” value [17] was 0.428 and the “glycan array binding signal (z-score)” value [18] was -1.04. The “glycan array binding signal (z-score)” value [19] was -0.545, the “glycan array binding signal (z-score)” value [20] was -0.013 and the “glycan array binding signal (z-score)” value [21] was 0.076. For the same binder, the “glycan array binding signal (z-score)” value [22] was -0.387, the “glycan array binding signal (z-score)” value [23] was 2.13 and the “glycan array binding signal (z-score)” value [24] was 0.283. For the same binder, the “glycan array binding signal (z-score)” value [25] was 0.052, the “glycan array binding signal (z-score)” value [26] was 2.17 and the “glycan array binding signal (z-score)” value [27] was -0.139. The “glycan array binding signal (z-score)” value [28] was -0.369, the “glycan array binding signal (z-score)” value [29] was -1.25 and the “glycan array binding signal (z-score)” value [30] was 0.217.
